Among the test systems are SK-MEL-2 melanoma; EKVX NSCLC; UO-31 renal; TK-10 renal; ACHN renal; CAKI-1 renal; A498 renal; CCRF-CEM leukemia; MOLT-4 leukemia; SR leukemia; RPMI-8226 leukemia; OVCAR-8 ovarian; OVCAR-5 ovarian; OVCAR-4 ovarian; SK-OV-3 ovarian; IGROV1 ovarian; OVCAR-3 ovarian; HS 578T breast; NCI/ADR-RES ovarian; SN12C renal.
Holding throughout (experiment): NCI-60 one-dose screen, 48 h (100 = growth as untreated, 0 = no growth, -100 = all killed)
Conditions in all cases: 10 µM unless noted

Compounds without any hit were thinned out: in the full panel of roughly 83,000, 20% have a hit.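 Treatment: one concentration, 48 hours, 96-well format. Scoring: percent growth, with anything below 10 considered active.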 Unmarked numbers belong to inactive results. Calls of active or inactive are those of the source.

As for `OCCN(CCO)c1ccc2ccccc2c1`, the growth was 87.3% in the assay with SK-MEL-2 melanoma; 102% in the assay with EKVX NSCLC; 65% in the assay on UO-31 renal; 97.6% in the assay with TK-10 renal; 106% in the assay with ACHN renal; 97.3% in the assay on CAKI-1 renal. The growth with A498 renal is 110%; with CCRF-CEM leukemia it was 109%; with MOLT-4 leukemia, 98.8%; in the assay on SR leukemia, 104%; in the assay on RPMI-8226 leukemia, 110%; with OVCAR-8 ovarian, 104%. Besides, the growth in the assay on OVCAR-5 ovarian was 98.8%; in the assay with OVCAR-4 ovarian, 104%; with SK-OV-3 ovarian it was 98.3%; in the assay on IGROV1 ovarian it was 93.7%; with OVCAR-3 ovarian it was 103%; in the assay with HS 578T breast, 105%. In addition, the growth with NCI/ADR-RES ovarian is 98.7%.
In the case of `NS(=O)(=O)c1ccc(CCn2c(SCC(=O)N/N=C/c3cc4ccccc4[nH]3)nc3ccccc3c2=O)cc1`, the growth in the assay on SK-MEL-2 melanoma is 25.7%; in the assay with EKVX NSCLC, 85.3%; in the assay on UO-31 renal, 67%; in the assay with TK-10 renal, 102%; in the assay on ACHN renal it was 93.9%; with CAKI-1 renal, 82.5%. Moreover, the growth with A498 renal is 102%; with CCRF-CEM leukemia, 35%; in the assay with MOLT-4 leukemia, 23.1%; in the assay with SR leukemia, 26.4%; with RPMI-8226 leukemia it was 24.4%; in the assay on OVCAR-8 ovarian it was 40.5%. Also, the growth in the assay with OVCAR-5 ovarian was 113%; in the assay on OVCAR-4 ovarian it was 68.7%; with SK-OV-3 ovarian it was 95.4%; in the assay on IGROV1 ovarian, 65.4%; in the assay on OVCAR-3 ovarian, 68.6%; with HS 578T breast, 64.6%. Besides, in the assay with NCI/ADR-RES ovarian, the growth was 99.8%.
Turning to `CCN(CC)CCNC(=O)C(F)(F)C(F)(F)C(F)(F)F`, the growth in the assay with SK-MEL-2 melanoma is 106%; in the assay on EKVX NSCLC, 102%; with UO-31 renal, 89.9%; in the assay with TK-10 renal it was 108%; in the assay with ACHN renal, 101%; in the assay on CAKI-1 renal, 94.6%. Further, the growth is 102% in the assay on A498 renal; 100% with CCRF-CEM leukemia; 106% in the assay with SR leukemia; 107% in the assay with RPMI-8226 leukemia; 114% with OVCAR-8 ovarian; 99.2% with OVCAR-5 ovarian. In addition, the growth in the assay on OVCAR-4 ovarian is 112%; in the assay with SK-OV-3 ovarian, 101%; in the assay on IGROV1 ovarian, 138%; with OVCAR-3 ovarian it was 109%; in the assay with HS 578T breast, 96.7%; in the assay on NCI/ADR-RES ovarian it was 113%.
Regarding `NC(N)=N/N=C/c1cccc(Cl)c1Cl`, the growth in the assay with SK-MEL-2 melanoma was 106%; in the assay on EKVX NSCLC, 69.2%; in the assay with UO-31 renal, 66.3%; with TK-10 renal, 88%; in the assay with ACHN renal it was 84.2%; in the assay with CAKI-1 renal, 59.1%. Further, the growth was 61.6% with A498 renal; 52.7% in the assay with CCRF-CEM leukemia; 47.6% with MOLT-4 leukemia; 87.5% in the assay with OVCAR-8 ovarian; 85% with OVCAR-5 ovarian; 80% in the assay on SK-OV-3 ovarian. Also, the growth with IGROV1 ovarian is 86.5%; with OVCAR-3 ovarian, 72.8%; in the assay with HS 578T breast, 71.3%; with NCI/ADR-RES ovarian, 75.7%.
Turning to `CCn1c(Cc2ccccc2Nc2c(Cl)cccc2Cl)nnc1SCC(=O)Nc1cccc(OC)c1`, the growth is 91.5% in the assay with SK-MEL-2 melanoma; 77.7% in the assay on EKVX NSCLC; 68.6% with UO-31 renal; 82.8% in the assay with TK-10 renal; 88.7% in the assay on ACHN renal; 84.6% in the assay with CAKI-1 renal. For the same compound, the growth in the assay with A498 renal is 40.9%; in the assay with CCRF-CEM leukemia it was 73.1%; in the assay on MOLT-4 leukemia it was 54.3%; with SR leukemia, 87.1%; in the assay on RPMI-8226 leukemia, 63.2%; in the assay with OVCAR-8 ovarian, 89.8%. Also, the growth in the assay with OVCAR-4 ovarian is 78.7%; in the assay on SK-OV-3 ovarian, 85.4%; in the assay on IGROV1 ovarian, 67%; with OVCAR-3 ovarian, 96%; in the assay on HS 578T breast it was 72%.
In the case of `CN(C)c1nc(-c2ccco2)n2nc(-c3ccc(Cl)cc3)cc2n1`, the growth was 99.2% in the assay on SK-MEL-2 melanoma; 84.2% in the assay with EKVX NSCLC; 20.7% in the assay on UO-31 renal; 23.1% in the assay with TK-10 renal; 28.5% in the assay with ACHN renal; 74.1% in the assay with CAKI-1 renal. Further, the growth is 75.8% in the assay on A498 renal; 86.7% in the assay on CCRF-CEM leukemia; 86.8% with MOLT-4 leukemia; 52.7% in the assay with SR leukemia; 74.8% in the assay with RPMI-8226 leukemia; 50.8% in the assay on OVCAR-8 ovarian. Moreover, the growth in the assay on OVCAR-5 ovarian was 90%; in the assay on OVCAR-4 ovarian it was -10.2% (active); in the assay on SK-OV-3 ovarian, 45.9%; with IGROV1 ovarian, 55.8%; in the assay with OVCAR-3 ovarian, 74.1%; in the assay with HS 578T breast it was 65.1%. In addition, the growth with NCI/ADR-RES ovarian was 69%.
For the compound `CCCCn1cnc2c(SCc3ccc([N+](=O)[O-])cc3)nc(N)nc21`, the growth is 91.5% in the assay on SK-MEL-2 melanoma; 103% in the assay on EKVX NSCLC; 87% with SN12C renal; 85% in the assay with TK-10 renal; 87.5% in the assay on ACHN renal; 87.7% in the assay with CAKI-1 renal. The growth in the assay with CCRF-CEM leukemia is 86.3%; in the assay on MOLT-4 leukemia, 24.3%; with SR leukemia, 37.6%; with OVCAR-8 ovarian it was 90.9%; in the assay on OVCAR-5 ovarian, 91.5%; with OVCAR-4 ovarian, 76.3%. Moreover, the growth with SK-OV-3 ovarian was 116%; in the assay on IGROV1 ovarian, 90.3%; in the assay with OVCAR-3 ovarian it was 98.4%; in the assay with HS 578T breast, 107%; in the assay with NCI/ADR-RES ovarian, 89.3%.
For the compound `COc1ccc2nc(C)cc(Sc3nc4ccccc4s3)c2c1`, the growth is -99.6% (active) in the assay with SK-MEL-2 melanoma; 42.1% in the assay with EKVX NSCLC; 16.7% with UO-31 renal; 61.4% with TK-10 renal; 33.7% with ACHN renal; -41.8% (active) in the assay with CAKI-1 renal. In addition, the growth in the assay with A498 renal is 40.7%; with CCRF-CEM leukemia, 7.21% (active); in the assay with MOLT-4 leukemia, -21.2% (active); with SR leukemia, -48% (active); in the assay with RPMI-8226 leukemia it was -39.5% (active); with OVCAR-8 ovarian, 36.5%. In addition, the growth was 61.2% in the assay on OVCAR-5 ovarian; 25.8% in the assay with OVCAR-4 ovarian; 80.5% in the assay on SK-OV-3 ovarian; 22.2% in the assay with IGROV1 ovarian; 22.2% with OVCAR-3 ovarian; 62.1% with HS 578T breast. Besides, the growth in the assay on NCI/ADR-RES ovarian was 29.1%.

The values are drawn from PubChem BioAssay (NCI).
